From PubChem BioAssay
SARS PLpro yeast: blocks SARS-CoV papain-like protease in a yeast assay. Potency, µM (highest dose often 32.9 µM), for the others: at the highest dose activity, positive = growth rescue, most hits filed as activators. S. cerevisiae expressing SARS-CoV PLpro, growth rescue. 330,000 compounds, 0.19% hits; note: potency is the fitted concentration of half-maximal effect; 0% is about no effect; nearly all actives have a fitted effect of over 55% in size
CHX counter-1: counter-screen hit for Shiga toxin inhibitors, cycloheximide. AID 2314. cell reporter, cycloheximide protein synthesis inhibition counterscreen. max response, %. 300,000 compounds, 12% hits; in the data active = max response mostly above about 13%, no sharp cut-off; inactive = mostly below about 14%; note: read at 38.3 µM for the half of the compounds with a filed dose; 0% is about no effect
Shiga toxin inh: blocks Shiga toxin action in Vero cells; Vero cells, Shiga toxin protein synthesis inhibition reporter; inhibition, % at 38.7 µM; 290,000 compounds, 9.2% hits; AID 2315; in the data active = inhibition mostly above about 28%, no sharp cut-off; inactive = mostly below about 43%; note: 0% is about no effect
NS1 function inh: influenza NS1 inhibition; 270,000 compounds, 0.4% hits; Potency, µM (doses to about 46.1 µM), for inactives: at the top dose activity, positive = more growth; note: potency is the fitted concentration of half-maximal effect; actives are rising curves; nearly all actives have a fitted effect of over 50% in size
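S. cerevisiae expressing influenza A NS1, grown in glucose, washed, then diluted 1:100 into pH 6.0 -URA galactose medium with 23 nl compound. Growth recovery read as OD600; NS1-free strain serves as control.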
Pf growth 48h: P. falciparum growth inhibition at 48 hours (one generation). Potency, µM (top dose mostly 28.7 µM), for the others: at the top dose activity change, negative = inhibition, actives largely listed as inhibitors. 310,000 compounds, 5.9% hits. AID 504832. P. falciparum luciferase growth in erythrocytes, 48 h; active = well fitted inhibition curve with a large enough effect; inconclusive = small, poorly fitted or top-dose-only effect, or another doubt; inactive = no such curve, though single readings can be large or run the other way; note: potency is the fitted concentration of half-maximal effect; % is set by controls: 0 for no effect and ±100 for the full control effect
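Growth was read as firefly luciferase luminescence after a 48 h, 37 C, 5% CO2 exposure of compounds to reporter-bearing P. falciparum cultures (0.1% parasitemia, 2% hematocrit final) in Albumax-supplemented RPMI 1640.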
Pf growth 96h: inhibits malaria parasite growth, 96 h. P. falciparum luciferase reporter growth, 96 h. AID 504834. 320,000 compounds, 6.9% hits. Potency, µM (series often up to 28.7 µM), without a hit: at the top dose activity change, negative = inhibition, actives largely listed as inhibitors; active = well fitted inhibition curve with a large enough effect; inconclusive = small, poorly fitted or top-dose-only effect, or another doubt; inactive = no such curve, though single readings can be large or run the other way; note: potency is the fitted concentration of half-maximal effect; % is set by controls: 0 for no effect and ±100 for the full control effect
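96 h incubation, 37 C, 5% CO2, of luciferase-reporter P. falciparum-infected RBCs (2% hematocrit, 0.05% parasitemia final) with test compounds; endpoint luminescence.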
CHX counter-2: counter-screen for Shiga toxin inhibitors: cycloheximide protein synthesis block; shares compounds with Shiga toxin inh; Cycloheximide counterscreen, protein synthesis reporter, Shiga toxin assay; Potency, µM (highest dose often 38.3 µM), for inactives: at the top dose activity (activation), hits mostly activators; 510 compounds, 3% hits; AID 2318; note: potency is the fitted concentration of half-maximal effect; 0% is about no effect
An asterisk follows results filed as active; i = inactive; ? = inconclusive; . = not tested or not shown; + = active, no number; [ ] = another dose, or the depositor's remark. Compounds with a hit are over-represented: about 21% of the library has one in this group of screens. Unless noted, calls come from the whole dose curve.

SMILES	SARS PLpro yeast	CHX counter-1	Shiga toxin inh	NS1 function inh	Pf growth 48h	Pf growth 96h	CHX counter-2
CC1(C)CC2=C(CO1)C(=S)NC(c1ccccc1)N2CC1CCCO1 (stereo not drawn)	0%	-1	-2	-2%	?	?	.
C/C1=C\[C@@H](O)C(C(C)C)C(OC(=O)c2ccc(O)cc2)C/C(C)=C/CC1 (stereo partly drawn)	.	4	24*	.	.	.	?
O=C(CSCc1ccco1)NC1CCCC1	5%	3	29*	10%	4%	20%	2%
COC(=O)c1ccc(-c2ncc(-c3cccc4ccccc34)o2)cc1	1%	2	34*	2%	62%	74%	10µM*
O=C(NCc1ccco1)c1noc2c1CCCC2	7%	10	42*	-5%	59%	.	?
CC(Sc1nc(-c2ccc(F)cc2)cs1)C(=O)Nc1ccc(Cl)cn1 (stereo not drawn)	-5%	-1	-10	-3%	19%	?	.
O=C(COC(=O)CCc1nc2ccccc2c(=O)[nH]1)NC(=O)NC1CCCC1	7%	0	7	10%	-3%	22%	.
CC(C)(C)NC(=O)c1ccc(COc2ccccc2Br)o1	-16%	8	34*	-66%	?	?	1%
O=C(Nc1ccc(O)cc1)/C(=C\C=C\c1ccccc1)NC(=O)c1ccccc1	0%	3	30*	10%	6%	36%	1%
COc1ccc(CCN2CC(C(=O)NCc3c(C)n[nH]c3C)CCC2=O)cc1 (stereo not drawn)	1%	2	-3	2%	18%	-11%	.
CCOc1ncccc1C(=O)Nc1c(C)n(C)n(-c2ccccc2)c1=O	8%	9	32*	-16%	-4%	25%	4%
O=c1n(Cc2ccc(F)cc2)nc2n1-c1ccccc1SC2	1%	14	31*	-10%	-4%	23%	6%
CN(C)c1ccc(/C=C/c2cc[n+](C)cc2)cc1	-10%	-3	-17	-13%	.	?	.
CCc1nnc2n1N=C(c1cccc([N+](=O)[O-])c1)CS2	-1%	-1	-10	7%	13%	9%	.
CCN(CC)c1ncc(C#N)c(N)n1	0%	-1	-5	5%	37%	28%	.
CC1CCCC(C)N1C(=O)c1cc(-c2ccc3c(c2)OCO3)on1 (stereo not drawn)	-3%	54*	78*	-2%	197%	22%	.
Cc1ccc(NC(=O)COC(=O)CNC(=O)c2cccc([N+](=O)[O-])c2)cc1S(=O)(=O)N1CCCCCC1	11%	-3	3	?	-24%	?	.
O=C(CSCc1ccccc1)N1CCN(C(=O)c2ccco2)CC1	20%	17	46*	8%	6%	.	?
Cc1ccccc1C(=O)NC1CCN(CC(=O)N2CCCCC2C)CC1 (stereo not drawn)	0%	-4	-4	1%	16%	-16%	.
COc1cccc2c1C(=O)c1c(O)c3c(c(O)c1C2=O)C[C@@](O)(C(=O)CO)C[C@@H]3O[C@H]1C[C@H](N)[C@H](O)[C@H](C)O1	.	10*	38*	?	0.15µM*	0.093µM*	0%[76.6 µM]
CCC(C)c1cc([N+](=O)[O-])cc([N+](=O)[O-])c1OC(C)=O (stereo not drawn)	.	7	25*	.	.	.	1%
Cc1ccccc1NC(=O)C12CC3CCC1(C)C3(C)CO2 (stereo not drawn)	-4%	0	6	.	13%	13%	.
CCOC(=O)N1CCN(C(=O)CCC(=O)c2ccc(OCC)cc2)CC1	5%	1	41*	7%	-10%	-9%	-1%
COc1ccc(CNC(=O)CCSCc2cccc(F)c2)cc1	0%	2	-2	-6%	-1%	?	.
Cc1oc(C(C)(C)C)cc1C(=O)NCC(=O)NCC(=O)O	14%	2	50*	2%	?	-4%	-3%
SMILES	SARS PLpro yeast	CHX counter-1	Shiga toxin inh	NS1 function inh	Pf growth 48h	Pf growth 96h	CHX counter-2
COc1cccc2cc(C(=O)NCc3ccccc3)c(=N)oc12	?	4	6	23%	-5%	0%	.
Cc1ccc(C(=O)c2ccccc2C(=O)OCC(=O)NCCc2ccc(Cl)cc2Cl)cc1	-10%	1	-15	14%	-4%	?	.
CCOc1cccc(-c2nnc3sc(-c4cc(OC)c(OC)cc4OC)nn23)c1	2%	-3	-1	?	1%	35%	.
CCOCC(=O)N1CCc2ccccc21	6%	1	17	-1%	13%	.	.
COc1cc2c(cc1NC(=O)CCC(=O)O)oc1ccccc12	2%	4	1	-7%	28%	?	.
COc1cccc(/C=C/C(=O)OCC(=O)Nc2ccc(Cl)c(S(=O)(=O)N(C)C)c2)c1	-1%	8	7	.	11%	-12%	.
CCN(CC)CC(=O)Nc1ccc(-c2nc3cc(NC(=O)CN(CC)CC)ccc3o2)cc1	14%	8	81*	4%	2.6µM*	-3%	2%
COc1cc(CNCCN2CCOCC2)ccc1OCc1ccc(Cl)cc1	-5%	16	13	-6%	.	?	.
COc1ccccc1/C=C/C(=O)OCc1nc2ccccc2c(=O)[nH]1	-2%	2	45*	?	?	-17%	1%
Cc1cc(C)nc(Sc2ccc3nnnn3n2)n1	0%	10	31*	-4%	26%	20%	9%
Cc1ccc(-n2c(C)cc(/C=C3/SC(=O)N(CC(=O)N4CCOCC4)C3=O)c2C)nc1	1%	6	15	1%	-3%	0%	.
Cc1nc(-c2ccccc2)sc1C1(C)CC(c2cccc([N+](=O)[O-])c2)=NO1 (stereo not drawn)	-3%	1	30*	-1%	70%	41%	1%
O=C(Cc1ccccc1)Nc1nc(-c2ccc(F)c(F)c2)cs1	-2%	14	42	2%	?	-17%	.
O=C(Cn1c(NCCO)nc2ccccc21)c1ccccc1	-1%	4	+	4%	11%	9.3µM*	0%
COc1ccc(NS(=O)(=O)c2ccc(NS(=O)(=O)c3cccc(C(=O)O)c3)cc2)cc1	2%	-7	43	4%	29%	15%	.
COc1ccc2cc(C3(C)NC(=O)N(CC(=O)Nc4c(C)n(C)n(-c5ccccc5)c4=O)C3=O)ccc2c1 (stereo not drawn)	3%	11	15	-15%	?	?	.
Cc1nn(-c2ccc(C(=O)O)cc2)c2c1C(=O)CC(C)(C)C2	0%	-2	81*	-1%	23%	-17%	-5%
COc1ccc(C2=NN(C(=O)c3ccco3)C(c3cc4ccccc4nc3Cl)C2)cc1 (stereo not drawn)	-2%	5	28*	?	-11%	11%	0%
CCN(CCn1cccn1)Cc1nc(-c2ccccc2)no1	-2%	7	34*	-1%	14%	?	4%
